Each structure is given as a SMILES string. This is part of a sample that, as a whole, favours compounds with a hit. Of some 83,000 tested, about 20% had one in any assay.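 Single-concentration screen, 48 h exposure, 96-well plates. Endpoint: percent growth. Below 10 = active.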 Unmarked numbers belong to inactive results. Active and inactive are the calls of the source.

These results are taken from PubChem BioAssay (NCI).

Test systems include SR leukemia; RPMI-8226 leukemia; OVCAR-8 ovarian; OVCAR-5 ovarian; OVCAR-4 ovarian; SK-OV-3 ovarian; IGROV1 ovarian; OVCAR-3 ovarian; HS 578T breast; NCI/ADR-RES ovarian; T-47D breast; BT-549 breast; MDA-MB-435 melanoma; SW-620 colon; HCT-116 colon; HCC-2998 colon; KM12 colon; MCF7 breast.
What all share (assay): NCI-60 one-dose screen, 48 h (100 = growth as untreated, 0 = no growth, -100 = all killed)
Holding throughout (conditions): 10 µM unless noted

In the case of `CN(C)CCOc1ccc(/C(=C(/CCCCCCCCCC[P+](c2ccccc2)(c2ccccc2)c2ccccc2)c2ccccc2)c2ccccc2)cc1`, the growth in the experiment with SR leukemia was -53.4% (active); in the experiment on RPMI-8226 leukemia it was -48.3% (active); in the experiment on OVCAR-8 ovarian, -53.5% (active); in the experiment on OVCAR-5 ovarian, -97.2% (active); with OVCAR-4 ovarian, -81.6% (active); in the experiment with SK-OV-3 ovarian it was -81% (active). Further, the growth in the experiment with IGROV1 ovarian was -76.5% (active); in the experiment on OVCAR-3 ovarian, -93.9% (active); in the experiment on HS 578T breast, -36.4% (active); with NCI/ADR-RES ovarian, -69% (active); in the experiment with T-47D breast, -56.2% (active); in the experiment on BT-549 breast it was -78.3% (active). Further, the growth was -98.1% (active) with MDA-MB-435 melanoma; -85% (active) with SW-620 colon; -72% (active) in the experiment with HCT-116 colon; -83.9% (active) with HCC-2998 colon; -80.9% (active) with KM12 colon.
For `C#CCOc1cccc(-c2ncnc3cc(NC(=O)CCl)ccc23)c1`, the growth is -11.5% (active) in the experiment on SR leukemia; -38.1% (active) in the experiment on RPMI-8226 leukemia; -5.91% (active) in the experiment on OVCAR-8 ovarian; -47.3% (active) with OVCAR-5 ovarian; -25.6% (active) with OVCAR-4 ovarian; 51% with SK-OV-3 ovarian. Moreover, the growth with IGROV1 ovarian was -54.2% (active); with OVCAR-3 ovarian it was -78.2% (active); in the experiment with HS 578T breast it was 17%; in the experiment with NCI/ADR-RES ovarian, 1.21% (active); with T-47D breast it was -33.8% (active); in the experiment with BT-549 breast, -27.8% (active). The growth with MDA-MB-435 melanoma is -24.7% (active); in the experiment on SW-620 colon, -58.6% (active); in the experiment on HCT-116 colon it was -74.1% (active); in the experiment on HCC-2998 colon, 56.6%; in the experiment on KM12 colon, 16.2%.
On to `COc1cc2c(c(OC)c1OC)CCC(c1cccc(NC(=O)c3cccc(Cl)c3)c1)O2` (stereo unspecified), for which the growth in the experiment with SR leukemia is 60.3%; in the experiment with RPMI-8226 leukemia it was 64.9%; in the experiment with OVCAR-8 ovarian, 95.6%; in the experiment on OVCAR-5 ovarian, 92.8%; with OVCAR-4 ovarian, 81.1%; in the experiment with SK-OV-3 ovarian, 72.9%. In addition, the growth was 86.8% with IGROV1 ovarian; 92% with OVCAR-3 ovarian; 76.3% in the experiment with HS 578T breast; 90.5% in the experiment on NCI/ADR-RES ovarian; 59.1% in the experiment on T-47D breast; 89.9% with MDA-MB-435 melanoma. Besides, the growth in the experiment on SW-620 colon is 93.9%; with MCF7 breast it was 84.4%; in the experiment on HCT-116 colon, 87.7%; with HCC-2998 colon, 100%; in the experiment on KM12 colon, 97.1%.
Take `O=C1c2cccnc2C(=O)c2c1c(C(=O)OCCCN1CCOCC1)c1ccccn21`: the growth with SR leukemia was -2.21% (active); with RPMI-8226 leukemia it was -17.2% (active); with OVCAR-8 ovarian, -46.2% (active); in the experiment on OVCAR-5 ovarian, -11.2% (active); in the experiment on OVCAR-4 ovarian, -19.1% (active); with SK-OV-3 ovarian, -11.6% (active). For the same compound, the growth with IGROV1 ovarian is -3.82% (active); with OVCAR-3 ovarian it was 2.32% (active); in the experiment on HS 578T breast it was 26.9%; in the experiment with NCI/ADR-RES ovarian, -13.7% (active); in the experiment on T-47D breast, 4.62% (active); in the experiment on MDA-MB-435 melanoma it was -32.4% (active). The growth with SW-620 colon was -39.3% (active); in the experiment with MCF7 breast it was -38.7% (active); in the experiment on HCT-116 colon, -49.6% (active); in the experiment on HCC-2998 colon it was 7.61% (active); in the experiment on KM12 colon, 15.7%.
`CCOC(=O)c1c(Nc2nc3ccccc3s2)sc2c1CCC(=O)C2`: the growth in the experiment with SR leukemia was 0.365% (active); in the experiment with RPMI-8226 leukemia, 12.7%; in the experiment with OVCAR-8 ovarian it was 27.2%; in the experiment on OVCAR-5 ovarian, 86.7%; in the experiment with OVCAR-4 ovarian, 8.06% (active); with SK-OV-3 ovarian, 99.5%. Besides, the growth is 44.7% in the experiment on IGROV1 ovarian; 49.7% with OVCAR-3 ovarian; 41.1% in the experiment on HS 578T breast; 87.3% with NCI/ADR-RES ovarian; 37% in the experiment with T-47D breast; 13.5% in the experiment with BT-549 breast. Also, the growth in the experiment on MDA-MB-435 melanoma is 82.6%; in the experiment with SW-620 colon, 19.4%; with HCT-116 colon, 11.4%; in the experiment on HCC-2998 colon, 104%; in the experiment with KM12 colon it was 47.7%.
On to `O=CN1N=C(c2cccc(Nc3ccncc3)c2)CC1c1ccc2c(c1)OCO2` (stereo unspecified), for which the growth with SR leukemia is 82.1%; in the experiment on RPMI-8226 leukemia, 80%; with OVCAR-8 ovarian it was 91.3%; in the experiment with OVCAR-5 ovarian, 98.5%; in the experiment on OVCAR-4 ovarian, 82.7%; with SK-OV-3 ovarian it was 78.6%. Moreover, the growth was 102% with IGROV1 ovarian; 99.6% in the experiment with OVCAR-3 ovarian; 94.2% with HS 578T breast; 101% with NCI/ADR-RES ovarian; 79.1% in the experiment on T-47D breast; 92.1% in the experiment with MDA-MB-435 melanoma. In addition, the growth was 102% with SW-620 colon; 81.7% in the experiment with MCF7 breast; 83.1% in the experiment on HCT-116 colon; 98.5% in the experiment with HCC-2998 colon; 98.4% in the experiment with KM12 colon.
With `O=C(CN1C(=O)c2ccccc2S1(=O)=O)Nc1nc(-c2cc3ccccc3oc2=O)cs1`, the growth is 109% with SR leukemia; 108% with RPMI-8226 leukemia; 101% in the experiment with OVCAR-8 ovarian; 106% in the experiment on OVCAR-5 ovarian; 110% in the experiment on OVCAR-4 ovarian; 106% in the experiment with SK-OV-3 ovarian. Further, the growth in the experiment with IGROV1 ovarian was 99.1%; in the experiment on OVCAR-3 ovarian it was 113%; in the experiment with HS 578T breast, 96.6%; in the experiment with NCI/ADR-RES ovarian it was 103%; with T-47D breast it was 98.7%; in the experiment with MDA-MB-435 melanoma, 104%. Further, the growth with SW-620 colon is 103%; in the experiment with MCF7 breast, 96.6%; in the experiment on HCT-116 colon, 104%; with HCC-2998 colon, 102%; with KM12 colon it was 101%.
As to `COc1cc(OCc2cccc(-c3ccc4c(c3)OCCO4)c2C)cc(OC)c1C=O`, the growth is 37.3% with SR leukemia; 29.6% in the experiment on RPMI-8226 leukemia; 70.4% in the experiment on OVCAR-8 ovarian; 68.7% in the experiment with OVCAR-5 ovarian; 35.9% in the experiment on OVCAR-4 ovarian; 93.2% in the experiment with SK-OV-3 ovarian. In addition, the growth was 68.1% in the experiment on IGROV1 ovarian; 60.5% in the experiment with OVCAR-3 ovarian; 75.9% with HS 578T breast; 70.4% with NCI/ADR-RES ovarian; 10.1% in the experiment with T-47D breast; 56.6% with BT-549 breast. Further, the growth was 52.9% with MDA-MB-435 melanoma; 70.2% in the experiment with SW-620 colon; 44.1% in the experiment with HCT-116 colon; 70.3% with HCC-2998 colon; 78.9% in the experiment with KM12 colon.
